Test [1] is described as follows: qHTS assay to identify small molecule agonists of the vitamin D receptor (VDR) signaling pathway - cell viability counter screen (AID 743224). Further: series mostly up to about 63 µM; on the % scale 0 is the no-effect control and ±100 the full control effect; nearly all actives have a fitted effect of over 50% in size. In a few lines: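 VDR-bla cells were preincubated 4 h at 37C/5% CO2, then exposed to compounds for 16 h. After the 2 h room-temperature bla FRET read, CellTiter-Glo was added to the same wells and luminescence read after 30 min.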

A short description of test [2]: qHTS assay to identify small molecule antagonists of the vitamin D receptor (VDR) signaling pathway - cell viability counter screen (AID 743225). Further: on the % scale 0 is the no-effect control and ±100 the full control effect; nearly all actives have a fitted effect of over 50% in size. In a few lines:
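VDR-UAS-bla HEK 293T cells were plated and incubated 4 h at 37C, then dosed with compound plus 3 nM (final) 1-alpha,25-dihydroxyvitamin D3 for 16 h. After the 2 h beta-lactamase read, viability in the same wells was read as CellTiter-Glo luminescence after 30 min at room temperature.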
For orientation: qHTS replaces the single test concentration by a dilution series.

Test [3] in a line: qHTS assay to identify small molecule agonists of the NFkB signaling pathway - cell viability counter screen (AID 1159515; calls by dose curve; further: series mostly up to about 61 µM; on the % scale 0 is the no-effect control and ±100 the full control effect; nearly all actives have a fitted effect of over 55% in size). The gist of the method: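 NFkB-bla ME-180 cells, 2,000/well, were plated overnight at 37 C, 5% CO2, then exposed to compounds in DMSO for 5 hr. After the bla FRET read, CellTiter-Glo was added to the same wells; luminescence was read after 30 min at room temperature.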

Test [4] in a line: qHTS assay to identify small molecule agonists of the endoplasmic reticulum stress response signaling pathway (AID 1159516; active means well fitted activation curve with a large enough effect in the signal ratio in the repeat runs, not every such curve was filed as active; the % refers to the signal ratio; further: on the % scale 0 is the no-effect control and ±100 the full control effect). The gist of the method: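 CellSensor ESRE-bla HeLa cells, carrying a beta-lactamase reporter driven by the ER stress response element, were plated overnight and exposed to compounds for 5 hr at 37 C. Reporter activity was read as FRET substrate fluorescence after 2 hr at room temperature.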

The nature of test [5]: qHTS assay to identify small molecule agonists of the endoplasmic reticulum stress response signaling pathway - cell viability counter screen (AID 1159517; calls by dose curve; further: series mostly up to about 61 µM; on the % scale 0 is the no-effect control and ±100 the full control effect; nearly all actives have a fitted effect of over 50% in size). The gist of the method: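 Cells, HeLa ESRE-bla; density, 1,500/well; dosing, 5 hr at 37 C, 5% CO2; readout, CellTiter-Glo luminescence after 30 min RT.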
Test [6] can be described thus: qHTS assay to identify small molecule antagonists of the retinoid-related orphan receptor gamma (ROR-gamma) signaling pathway - cell viability counter screen (AID 1159520). Further: on the % scale 0 is the no-effect control and ±100 the full control effect; nearly all actives have a fitted effect of over 50% in size. In a few lines: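 Cytotoxicity was read from cellular ATP (CellTiter-Glo luminescence) after 16 hr at 37 C with 1 uM doxycycline induction. The inducer was added 2 hr after compound transfer to Tet-on ROR gamma CHO cells.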

Test [7] has as its target Nuclear receptor ROR-gamma (Homo sapiens) (UniProt P51449). As to the kind of experiment: qHTS assay to identify small molecule antagonists of the retinoid-related orphan receptor gamma (ROR-gamma) signaling pathway (AID 1159521). The gist of the method: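 Tet-on ROR-gamma CHO cells with ROR response element-luciferase reporter; compounds added 2 hr before 1 uM doxycycline induction, then 16 hr at 37 C. Antagonism scored as decreased ONE-Glo luminescence.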

The nature of test [8]: qHTS assay to identify small molecule agonists of the AP-1 signaling pathway - cell viability counter screen (AID 1159525; calls by dose curve; further: nearly all actives have a fitted effect of over 55% in size). In a few lines:
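Luminescent ATP readout (Cell Titer Glo, 30 min RT), normalised to DMSO and tetra n-octyl ammonium bromide controls. Cells were ME-180 AP-1-bla in 0.5% dialyzed FBS Opti-MEM, with a 5 h, 37 °C compound exposure.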

Test [9] is described as follows: qHTS assay to identify small molecule agonists of the AP-1 signaling pathway (AID 1159526; calls by dose curve; further: on the % scale 0 is the no-effect control and ±100 the full control effect).
The target of test [10] is Retinoic acid receptor RXR-alpha (Homo sapiens) (UniProt P19793). As to the kind of experiment: qHTS assay to identify small molecule agonists of the RXR signaling pathway (AID 1159527; calls by dose curve; further: on the % scale 0 is the no-effect control and ±100 the full control effect; nearly all actives have a fitted effect of over 35% in size). The gist of the method: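 GeneBLAzer RXR-alpha-UAS-bla HEK 293T cells in 2% charcoal-stripped FBS medium were exposed to compounds for 16 hr at 37 C in agonist mode. Beta-lactamase reporter read as 460/530 nm FRET ratio after 2 hr substrate loading.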
Chain of Retinoic acid receptor RXR-alpha (Homo sapiens) (P19793 whole entry, looked up): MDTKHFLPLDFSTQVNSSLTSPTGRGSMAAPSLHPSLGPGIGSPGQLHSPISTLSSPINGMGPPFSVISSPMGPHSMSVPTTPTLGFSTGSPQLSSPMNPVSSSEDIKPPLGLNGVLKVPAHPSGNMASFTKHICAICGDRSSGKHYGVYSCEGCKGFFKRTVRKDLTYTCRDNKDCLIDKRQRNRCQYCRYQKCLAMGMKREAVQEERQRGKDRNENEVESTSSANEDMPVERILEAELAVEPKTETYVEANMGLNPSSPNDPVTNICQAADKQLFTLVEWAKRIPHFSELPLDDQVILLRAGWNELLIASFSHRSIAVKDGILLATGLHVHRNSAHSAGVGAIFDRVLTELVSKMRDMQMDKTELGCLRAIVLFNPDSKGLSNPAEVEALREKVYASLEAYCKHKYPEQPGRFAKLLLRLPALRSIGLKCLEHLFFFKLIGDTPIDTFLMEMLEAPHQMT

A short description of test [11]: qHTS assay to identify small molecule agonists of the RXR signaling pathway - cell viability counter screen (AID 1159529). The gist of the method:
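RXR-alpha-UAS-bla HEK 293T cells in medium with 2% charcoal-stripped FBS were pre-incubated 5 hr, then compound-treated 16 hr at 37 C. Viability was read by CellTiter-Glo luminescence in the same wells as the beta-lactamase assay, with tetraoctyl ammonium bromide as positive control.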

A short description of test [12]: qHTS assay to identify small molecule antagonists of the retinoid acid receptor (RAR) signaling pathway - cell viability counter screen (AID 1159551). Further: on the % scale 0 is the no-effect control and ±100 the full control effect; nearly all actives have a fitted effect of over 35% in size. In a few lines:
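C3RL4 cells were seeded overnight at 37 C, then treated with compounds plus 1 uM (final) retinol for 6 h at 37 C. Viability was read as ATP by CellTiter-Glo luminescence after 30 min at room temperature.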

The nature of test [13]: qHTS assay to identify small molecule antagonists of the retinoic acid receptor (RAR) signaling pathway (AID 1159552). The gist of the method: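 Retinol signaling pathway inhibitors screened in C3RL4 RARE-luciferase reporter cells seeded overnight at 37 C, then compounds added with 1 uM (final) retinol as pathway substrate. After 6 hr at 37 C, luciferase luminescence read after 30 min at room temperature.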

The nature of test [14]: qHTS assay to identify small molecule agonists of the retinoic acid receptor (RAR) signaling pathway (AID 1159553). Further: potency means the concentration at half of the fitted maximal effect. In a few lines:
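C3RL4 cells carrying a RARE luciferase reporter were plated overnight at 37 C, then exposed to compounds in DMSO for 6 hr at 37 C and 5% CO2. Luminescence was read 30 min after luciferase reagent addition at room temperature.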

The nature of test [15]: qHTS assay to identify small molecule antagonists of the estrogen related receptor (ERR) signaling pathway - cell viability counter screen (AID 1224818).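 Further: series mostly up to about 46 µM; viability measured after 17.5 h of compound exposure; on the % scale 0 is the no-effect control and ±100 the full control effect.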 The gist of the method: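 ERR reporter cells plated 6 h at 37 C/5% CO2, then compounds in DMSO pin-transferred and incubated 17.5 h at 37 C. Viability read as CellTiter-Fluor fluorescence after 30 min at 37 C.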
A short description of test [16]: qHTS assay to identify small molecule antagonists of the estrogen related receptor signaling pathway with the pleiotropic PPARgamma coactivator (PGC) cell viability counter screen (AID 1224822; further: series mostly up to about 46 µM; on the % scale 0 is the no-effect control and ±100 the full control effect). In a few lines:
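PGC/ERR cells were seeded at 2,000 cells/well, rested 6 h at 37 C/5% CO2, then given compounds in DMSO by pin tool and incubated 17.5 h at 37 C. Viability came from CellTiter-Fluor fluorescence after 30 min.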

Records with an inconclusive call do not appear. Unmarked numbers belong to inactive results. Calls of active or inactive are those of the source. Unless noted, the call rests on the fitted dose curve; in most records, active means well fitted curve in the direction sought with a large enough effect in the repeat runs; inconclusive means weak or mixed curves; inactive means no such curve, though single readings can be large; an effect the other way counts as inactive or inconclusive.

Here are results for 17 compounds from PubChem BioAssay (Tox21).

With `CCCCOCCOC(=O)COc1cc(Cl)c(Cl)cc1Cl`, the call in test [1], in test [2], in [3], in [4], in [5] and in test [6] was inactive. The outcome in test [8], in test [9] and in test [12] was inactive. Besides, the Potency entry in test [7], in test [10], in test [11] and in [13] was “inactive” throughout.
As for `C[N+](C)(C)CCCCCCCCCC[N+](C)(C)C`, the compound was called inactive in [1], in test [2], in test [3], in test [4], in test [5] and in test [6]. Moreover, the call in test [8], in test [9], in test [12], in test [15] and in test [16] was inactive. The Potency result in test [7], in test [10], in [11] and in test [14] was “inactive” in each case.
As for `Cc1ccc(C(=O)c2ccc(CC(=O)O)n2C)cc1`, the result in test [1], in test [2], in [3], in test [4], in test [5] and in [6] was inactive. Besides, the compound was called inactive in test [8], in test [9] and in test [12]. Further, the Potency entry in test [7], in test [10], in test [11] and in [14] was “inactive” each time.
Consider `Cc1ccc(-c2ccccc2C#N)cc1`, for which the result in test [1], in test [2], in test [3], in [4], in test [5] and in test [6] was inactive. In addition, the result in test [8], in test [9] and in test [12] was inactive. Further, the Potency entry in test [7], in test [10], in test [11] and in test [13] was “inactive” each time.
In the case of `CNC(=O)Nc1ccc(Cl)c(Cl)c1`, the compound was classed as inactive in test [1], in [2], in test [3], in test [4], in [5] and in test [6]. For the same compound, the result in test [8], in test [9] and in test [12] was inactive. Also, the Potency entry in [7], in test [10], in [11] and in [13] was “inactive” throughout.
In the case of `Nc1ccccn1`, the compound was classed as inactive in [1], in [2], in test [3], in test [4], in test [5] and in test [6]. For the same compound, the compound was called inactive in test [8], in [9] and in [12]. Besides, the Potency entry in test [7], in test [10], in test [11], in test [13] and in test [14] was “inactive” each time.
For `CCOC(=O)COc1cc(-n2ncc(C(F)(F)F)c(C)c2=O)c(F)cc1Cl`, the outcome in [1], in test [2], in test [3], in test [4], in test [5] and in [6] was inactive. Moreover, the outcome in test [8], in test [9] and in test [12] was inactive. Besides, the Potency result in test [7], in test [10], in test [11] and in test [13] was “inactive” each time.
For `Nc1c2c(nc3c1CCC3)CCCC2`, the call in test [1], in test [2], in test [3], in test [4], in [5] and in test [6] was inactive. Moreover, the call in test [8], in [9] and in test [12] was inactive. Also, the Potency result in [7], in test [10], in test [11] and in test [14] was “inactive” in each case.
On to `CCCCCCCC1CCCC1=O` (configuration not stated), for which the outcome in test [1], in [2], in test [3], in test [4], in [5] and in test [6] was inactive. For the same compound, the compound was classed as inactive in [8], in test [9] and in [12]. Also, the Potency entry in test [7], in test [10], in test [11] and in test [13] was “inactive” in each case.
In the case of `COCCOC[C@H](CC1(C(=O)NC2CCC(C(=O)O)CC2)CCCC1)C(=O)Oc1ccc2c(c1)CCC2` (some centres not stated), the call in test [1], in [2], in [3], in test [4], in [5] and in [6] was inactive. The outcome in test [8], in [9] and in [12] was inactive. The Potency entry in test [7], in test [10], in test [11], in test [13] and in test [14] was “inactive” in each case.
Turning to `C=C(C)C(=O)OCC1CCCO1` (configuration not stated), the call in [1], in test [2], in [3], in test [4], in [5] and in test [6] was inactive. Besides, the outcome in test [8], in test [9] and in test [12] was inactive. The Potency result in test [7], in [10], in test [11] and in test [13] was “inactive” in each case.
In the case of `O=C1CCCCCCCCCCCCCCO1`, the outcome in test [1], in test [2], in test [3], in [4], in [5] and in [6] was inactive. Also, the outcome in test [8], in test [9] and in test [12] was inactive. In addition, the Potency entry in [7], in test [10], in test [11], in test [13] and in test [14] was “inactive” each time.
`CO/N=C(\C(=O)N[C@@H]1C(=O)N2C(C(=O)O)=C(CSc3nc(=O)c(O)nn3C)CS[C@H]12)c1csc(N)n1`: the result in test [1], in test [2], in test [3], in [4], in test [5] and in test [6] was inactive. The result in [8], in [9] and in [12] was inactive. Also, the Potency result in [7], in test [10], in test [11] and in [14] was “inactive” throughout.
Regarding `CC(C)(C)c1ccc(-c2ccc(C(C)(C)C)cc2)cc1`, the compound was classed as inactive in [1], in [2], in test [3], in test [4], in test [5] and in test [6]. Moreover, the compound was called inactive in test [8], in test [9] and in test [12]. Besides, the Potency entry in test [7], in test [10], in test [11] and in test [13] was “inactive” in each case.
For `O=C1c2ccccc2C(=O)c2cc(O)ccc21`, the call in test [1], in test [2], in test [3], in test [4], in [5] and in test [6] was inactive. For the same compound, the result in test [8], in [9] and in [12] was inactive. Further, the Potency result in test [7], in test [10], in [11] and in test [13] was “inactive” in each case. Besides, the Potency in [14] is 17.2 µM (active).
Take `FB(F)F`: the call in [1], in test [2], in test [3], in test [4], in [5] and in test [6] was inactive. Besides, the call in [8], in [9] and in test [12] was inactive. In addition, the Potency entry in test [7], in [10], in test [11] and in test [14] was “inactive” throughout.
As to `C[N+]1(CC2COC(c3ccccc3)(c3ccccc3)O2)CCCCC1` (configuration not stated), the compound was classed as inactive in [1], in test [2], in test [3], in [4] and in [5]. Further, the activity, negative = cytotoxicity in test [6] is -0.623% [at 19 µM]. Further, the activity change, negative = inhibition in test [7] was 7.79% [at 19 µM]. Also, the viability change, negative = cytotoxic in test [8] was 0.502% [at 15.8 µM]. For the same compound, the activation in [9] was -1.1% [at 15.8 µM]; in [10], -0.901% [at 15.8 µM]. For the same compound, the activity change, negative = cytotoxicity in test [11] is -2.46% [at 15.8 µM]; in test [12] it was -0.8% [at 19 µM]. In test [14], the Potency entry was “inactive”.
